Laboratory results: PubChem BioAssay AID2629 (Broad Institute, 2010)
Several values for one entry are separate records, joined by “and”; a condition that tells them apart may be missing. Identical values can stand only once. Screen size: about 320,000 compounds; about 1,900 (0.59%) were called active. No stated cut-off is given here; in the data, active means inhibition mostly above about 10% (no sharp cut-off); inactive means mostly below about 6.7%. This excerpt belongs to a sample that is enriched for actives. More than one record can exist for a structure, and the calls need not agree.

Target: Protein LANA1 (Human herpesvirus 8 type P (isolate GK18)) (UniProt Q9QR71)
Sequence (Q9QR71 whole entry, looked up): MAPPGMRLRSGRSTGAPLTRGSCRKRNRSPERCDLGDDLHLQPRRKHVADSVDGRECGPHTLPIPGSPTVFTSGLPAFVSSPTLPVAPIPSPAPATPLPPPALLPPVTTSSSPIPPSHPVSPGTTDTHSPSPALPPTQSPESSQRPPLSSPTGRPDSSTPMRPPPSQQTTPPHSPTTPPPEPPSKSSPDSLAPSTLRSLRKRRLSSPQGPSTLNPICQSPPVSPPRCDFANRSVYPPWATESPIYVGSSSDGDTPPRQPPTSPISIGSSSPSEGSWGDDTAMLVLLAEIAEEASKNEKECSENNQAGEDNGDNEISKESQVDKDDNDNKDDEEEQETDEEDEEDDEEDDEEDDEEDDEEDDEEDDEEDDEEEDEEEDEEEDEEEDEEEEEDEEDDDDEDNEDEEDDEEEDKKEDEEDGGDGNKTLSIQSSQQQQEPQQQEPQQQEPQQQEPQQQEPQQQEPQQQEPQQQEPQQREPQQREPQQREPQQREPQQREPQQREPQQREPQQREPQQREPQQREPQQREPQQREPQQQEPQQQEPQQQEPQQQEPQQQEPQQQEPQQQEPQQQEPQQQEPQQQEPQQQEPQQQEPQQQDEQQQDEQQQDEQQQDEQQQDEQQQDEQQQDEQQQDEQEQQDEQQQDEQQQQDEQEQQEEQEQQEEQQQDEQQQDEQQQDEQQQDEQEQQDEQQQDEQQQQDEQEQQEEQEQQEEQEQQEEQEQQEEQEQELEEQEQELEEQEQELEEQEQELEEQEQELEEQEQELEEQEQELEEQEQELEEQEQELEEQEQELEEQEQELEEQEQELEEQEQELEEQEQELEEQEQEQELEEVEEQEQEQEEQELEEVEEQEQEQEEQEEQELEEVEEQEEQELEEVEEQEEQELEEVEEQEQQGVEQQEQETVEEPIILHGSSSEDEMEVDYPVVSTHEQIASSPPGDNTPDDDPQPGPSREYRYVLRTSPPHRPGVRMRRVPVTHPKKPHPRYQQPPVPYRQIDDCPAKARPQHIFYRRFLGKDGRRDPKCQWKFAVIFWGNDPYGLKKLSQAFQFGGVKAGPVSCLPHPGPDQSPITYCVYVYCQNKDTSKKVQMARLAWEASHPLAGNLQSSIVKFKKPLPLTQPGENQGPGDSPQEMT
Assay: blockers of LANA interaction with H2A/H2B – biochemical, FP readout, HTS, primary screen (AID 2629)
Conditions: cell-free LANA-H2A/H2B peptide, fluorescence polarization, stronger effect = higher value, concentration not given here

SMILES	inhibition
Cc1ccnc(NC(=O)c2ccc(Cl)c([N+](=O)[O-])c2)c1	21.7% (active)
CCOCCCn1c(SCC(=O)Nc2cc(OC)ccc2OC)nc2ccccc2c1=O	3.49% (inactive)
O=C(N1CCCC1)C12CC3CC(C1)CC(C(=O)N1CCCC1)(C3)C2	15.6% (active)
Cc1ccc(N(C(=O)Cc2cccs2)C2C=CS(=O)(=O)C2)cc1Cl (configuration not stated)	0.0691% (inactive)
CCN(CCCCOC(=O)c1ccc(OC)c(OC)c1)C(C)Cc1ccc(OC)cc1 (configuration not stated)	8.66% (active)
O=C(Nc1ccccn1)C1CCN(S(=O)(=O)c2ccc3c(c2)OCCO3)CC1	35.5% (active)
COc1ccc(S(=O)(=O)N(C)C[C@@H]2Oc3ccc(NC(=O)Nc4c(C)noc4C)cc3C(=O)N([C@H](C)CO)C[C@@H]2C)cc1	4.41% (inactive)
COc1ccc(NC(=O)C2CCCN(S(=O)(=O)c3cccc4cccnc34)C2)cc1OC (configuration not stated)	2.61% (inactive)
CC1Cc2ccccc2N1C(=O)CSc1nnc(C2CC2)n1C (configuration not stated)	5.57% (inactive)
Cc1ccc(CCN2CC(C(=O)NCCc3ccccc3)CC2=O)cc1 (configuration not stated)	18.8% (inactive)
Cc1cccc(NS(=O)(=O)c2ccc(C)c(C(=O)NCc3cccnc3)c2)c1	-4.62% (inactive)
COc1cc(NC(=O)c2[nH]cnc2C(N)=O)cc(C(=O)Nc2cccc(C(F)(F)F)c2)c1	-1.33% (inactive)
CC1(C)N=C(c2ccccn2)C(C)(C)N1O	3.45% (inactive)
COc1cccc(CN2CCN(Cc3ccc4cccc(F)c4n3)CC2CCO)c1 (configuration not stated)	-3.14% (inactive)
CCOc1ccc(CCNC(=O)COC(=O)c2c(OC)cccc2OC)cc1OCC	1.41% (inactive)
c1ccc(CN=C2Nc3ccccc3CS2)nc1	-3.85% (inactive)
CC(C)C(=O)NC(NC(=S)NC1CCS(=O)(=O)C1)C(Cl)(Cl)Cl (configuration not stated)	5.16% (inactive)
CCc1nn(CCCC(=O)NC(C)c2ccccc2)c(=O)c2cc3occc3n12 (configuration not stated)	1.99% (inactive)
CCCCNC(=O)OCCSCCS(=O)(=O)c1ccc(Cl)cc1	-3.62% (inactive)
O=C(C1=C(O)C(=O)N(Cc2ccccc2)C1c1cccnc1)c1ccco1 (configuration not stated)	10.9% (active)
CC(CO)(CO)NC(=O)c1ccc(=O)[nH]n1	3.9% (inactive)
Cc1nc(SC(C)C)[nH]c(=O)c1Cc1ccccc1	1.02% (inactive)
CCc1nnc(NC(=O)[C@@H](NC(=O)c2cccc(C)c2)C(C)C)s1	1.78% (inactive)

SMILES	inhibition
COc1ccccc1NC(=O)C1CCCN1S(=O)(=O)c1ccc(Cl)cc1 (configuration not stated)	-0.219% (inactive)
CSc1ccc(Cl)c(C(=O)OCC(=O)N2CCNC2=O)c1	2.35% (inactive)
COc1ccc(OCCn2ccnc2C)cc1	-0.22% (inactive)
O=C(NC(CC(=O)N1CCN(c2ccccc2)CC1)c1ccccc1)c1ccccc1Cl (configuration not stated)	4.7% (inactive)
CCOC(=O)c1c(C)nc2c(c1C)c(=O)oc1ccccc12	1.54% (inactive)
O=C1C=C(c2ccnc3cc(Cl)ccc23)C[C@@H](c2ccc3c(c2)OCO3)C1	0.0706% (inactive)
O=C(NCC1CCCO1)C1CCN(C2CCN(C(=O)C3CCCCC3)CC2)CC1 (configuration not stated)	0.649% (inactive)
Cc1nn(-c2cc(Cl)ccc2N)c(=O)c2ccccc12	0.97% (inactive)
CN(CCOc1ccc(CC2SC(=O)NC2=O)cc1)c1ccccn1 (configuration not stated)	11.3% (active) and 1.08% (inactive)
Cc1ccc(C2NC(C(=O)O)CS2)cc1 (configuration not stated)	1.22% (inactive)
Oc1ccccc1N1CCN(C(=S)NCc2ccccc2)CC1	18.4% (active)
CN(C)S(=O)(=O)c1ccc(NC(=O)COC(=O)c2n[nH]c3ccccc23)cc1	15.3% (active)
O=C(NCCc1ccc(C(F)(F)F)cc1)c1ccc2c(c1)OCO2	16.2% (active)
CCOC(=O)C1(O)CC(C)=NN1C(=O)c1cccc(Br)c1 (configuration not stated)	1.92% (inactive)
O=S(=O)(Nc1cc(S(=O)(=O)N2CCOCC2)ccc1N1CCCC1)c1cccs1	-1.3% (inactive)
Cc1ccc(CN(C(=O)c2sc3ccccc3c2Cl)C2CCS(=O)(=O)C2)cc1 (configuration not stated)	2.69% (inactive)
CC(C)(C)C(=O)c1cnc(Nc2ccccc2)s1	54.4% (active)
Cc1nnc(SC(C(=O)c2ccccc2)c2ccccc2)[nH]c1=O (configuration not stated)	-2.85% (inactive)
O=C(/C=C/Nc1ccc(S(=O)(=O)Nc2cnc3ccccc3n2)cc1)c1cccnc1	5.47% (inactive)
CCOC(=O)Cn1c(-c2cccnc2Cl)nc2ccccc21	6.09% (inactive)
NC(N)=N/N=C/c1ccc(OCc2ccc(Cl)cc2Cl)cc1	0.216% (inactive)
O=C(Nc1ccccc1C(=O)N1CCCCCC1)c1ccccc1Cl	-5% (inactive)
COc1ccc(CNc2nc3c(c(=O)[nH]c(=O)n3C)n2Cc2ccccc2)cc1	1.42% (inactive)

SMILES	inhibition
O=C(c1ccc2c(c1)OCO2)N1CCOCC1	-0.497% (inactive)
Cc1nnc(SCc2ccc(C(=O)c3ccc(Cl)cc3)o2)n1-c1ccccc1	-1.68% (inactive)
O=C(Nc1ccc(-c2cscn2)cc1)C1CCCN(Cc2ccc(CO)o2)C1 (configuration not stated)	21.8% (active)
O=C1C=CC(=O)N1c1ccc(N2CCCCC2)cc1	6.75% (active)
C[C@H](CO)N1C[C@H](C)[C@H](CN(C)C(=O)Nc2ccc(C(F)(F)F)cc2)Oc2c(NC(=O)c3ccncc3)cccc2C1=O	0.195% (inactive)
COc1ccc([C@H]2[C@H](C(C)=O)N3N=Cc4ccccc4C3C23C(=O)OC(C)(C)OC3=O)cc1 (some centres not stated)	0.0257% (inactive)
CCC(C)[C@H](NC(=O)N1c2ccccc2NC(=O)[C@@H]1C(C)C)C(=O)N[C@@H](Cc1ccccc1)C(=O)O (some centres not stated)	0.386% (inactive)
Cc1ccc(C)c(NC(=O)COC(=O)Cn2c(C)csc2=O)c1	-0.0986% (inactive)
O=C(CN1CCCCCC1)Nc1ccc(S(=O)(=O)N2CCCCC2)cc1	7.61% (inactive)
CCc1ccc(-c2nc(SCC(=O)NC3CCCC3)n[nH]2)cc1	1.39% (inactive)
CN(CC(=O)Nc1cccc(F)c1)C(=O)C1CC(=O)N(CCc2ccccc2)C1 (configuration not stated)	-5.92% (inactive)
Cc1cc2nc3c(=O)n(Cc4ccccc4)c(=O)[nH]c3nc2cc1N	27.2% (active)
Cc1ccc(C(=O)CCC(=O)N(C)CC(=O)Nc2c(Cl)cccc2Cl)cc1	4.61% (inactive)
COc1ccc(C)cc1Nc1nc(-c2c(C)[nH]c3ccccc23)cs1	39.5% (active)
CC(C)COC(=O)n1c(=O)oc2ccc(S(=O)(=O)N3CCCCC3)cc21	2.24% (inactive)
COc1ccc(C)cc1Nc1nc(C)nc2c1oc1ccccc12	3.52% (inactive)
CCCC(=O)OCC(=O)Nc1cc(Cl)ccc1[N+](=O)[O-]	3.99% (inactive)
O=S(=O)(NC1CCCCC1)c1ccc(F)c2ccccc12	-1.01% (inactive)
Cc1cccc(NS(=O)(=O)c2ccc(C)c(C(=O)NCC(c3ccccc3)N(C)C)c2)c1 (configuration not stated)	70.5% (active)
COc1ccc(C(=O)NC(C)Cn2nc(C)cc2C)cc1OC1CCN(C(C)=O)CC1 (configuration not stated)	16.1% (active)
CN(c1ccccc1)S(=O)(=O)c1ccc(Cl)c(C(=O)OCC(=O)NCc2ccco2)c1	-3.84% (inactive)
O=C(CSc1nc2ccccc2c(=O)n1-c1ccccc1F)N1CCOCC1	-5.04% (inactive)
Cc1ccc(S(=O)(=O)N2CCN(C(=O)c3ccccc3-c3nc4ccccc4s3)CC2)c(C)c1	5.83% (inactive)

SMILES	inhibition
COc1ccc(OC)c(NC(=O)CSc2nc(N)c(-c3ccccc3)c(=O)[nH]2)c1	4.91% (inactive)
Cc1ccc(N/C(N)=N/c2nc(C(F)(F)F)cc(C(F)(F)F)n2)cc1	1.07% (inactive)
Cc1cc(C)cc(Oc2nc3c(C)cccn3c(=O)c2/C=C(\C#N)C(=O)NC2CCS(=O)(=O)C2)c1 (configuration not stated)	18.8% (active)
Cc1cc(NC(=O)COC(=O)COc2ccc(Cl)cc2C)c([N+](=O)[O-])cc1C	18.3% (active)
Cc1nc(NC(CC(C)C)C(=O)O)c2nc(C)oc2n1 (configuration not stated)	11.3% (active)
Cc1onc(-c2ccccc2)c1C(=O)Nc1ccccc1C#N	1.04% (inactive)
CCc1cccc(NC(=O)CCCN2C(=O)C(c3ccccc3)Oc3cccnc32)c1 (configuration not stated)	3.46% (inactive)
Cc1cc(C)c(C)c(S(=O)(=O)Nc2cccnc2)c1C	-0.825% (inactive)
Cn1cc(CN2CCC(C(O)CCc3ccccc3)CC2)c(-c2ccccc2F)n1 (configuration not stated)	1.03% (inactive)
CCC1=Nc2cc(C(=O)NCCCN3CCOCC3)ccc2Sc2ccc(Br)cc21	3.58% (inactive)
O=C(NCCCN1CCCCC1)C1CC(=O)N(CCc2ccccc2)C1 (configuration not stated)	15% (active)
CN(C)S(=O)(=O)c1ccc(NC(=O)COC(=O)Cn2[nH]c(=O)c3ccccc3c2=O)cc1	3.02% (inactive)
Cc1ccc2c(c1)C(c1ccccc1)N(C(=O)c1ccc(F)cc1)CC(=O)N2 (configuration not stated)	-6.68% (inactive)
O=C(Cc1ccc(-c2ccccc2)cc1)NC(c1ccccc1)c1ccccc1	3.99% (inactive)
CC1Cc2cc(/C(O)=C3\C(=O)C(=O)N(CCN4CCOCC4)C3c3ccccc3F)ccc2O1 (configuration not stated)	-0.116% (inactive)
C=CCSc1nc2c(c(=O)[nH]c(=O)n2C)n1Cc1ccccc1	-0.531% (inactive)
O=C1C2(c3ccccc3)CN(CCCO)CC1(c1ccccc1)CN(CCCO)C2	1.07% (inactive)
CC(C)(C)OC(=O)C[C@H]1C/C=C\C[C@@H](CC(=O)N[C@H](CO)Cc2ccccc2)C(=O)NC[C@@H](c2ccccc2)OC1=O	-0.906% (inactive)
CSc1nnc(-c2ccc(C(F)(F)F)cn2)o1	12.3% (active)
Cc1ccc(C(=O)COC(=O)CCN2C(=O)C3C4CCC(C4)C3C2=O)cc1C (configuration not stated)	0.254% (inactive)
O=C(Nc1ccc(Br)cc1)C1CCC(=O)N1Cc1ccccc1Cl (configuration not stated)	1.59% (inactive)
Cc1cccc(N2CC(C)Cn3c2nc2c3c(=O)n(CC(=O)OCc3ccccc3)c(=O)n2C)c1 (configuration not stated)	0.536% (inactive)
O=C(Cc1ccccc1Cl)N1CCOCC1	-0.189% (inactive)
